# Assay results as given in PubChem BioAssay AID1159580 (chemical genetic matrix, 2015).
# In all, about 5,500 compounds went through this assay and about 2,000 (36%) were called active. Roughly 18% stayed inconclusive and do not appear here. The list shows a part of the results. Unmarked numbers belong to inactive results. Cut-off read from the data, not from the text of the source: active = normalized growth mostly below about 0.91 (no sharp cut-off); inconclusive = no clear call, values can overlap the other calls; inactive = mostly above about 0.92.
# Experiment: chemical genetic growth profiling, strain panel (AID 1159580);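 note: tested at 20 µM; growth read once vehicle control cultures reached saturation at 30 °C; 1 = growth at the plate median or of vehicle wells; lower values mean less growth of the strain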
# Settings: S. cerevisiae deletion strains, growth OD
structure (smiles),measurement,setting,value
CN(C)c1ccc2nc3ccc(=[N+](C)C)cc-3sc2c1,normalized growth,"locus YAL021C, strain ccr4, active compounds read low",0.991
same,normalized growth,"locus YAL026C, strain drs2, active compounds read low",1.01
same,normalized growth,"locus YAL030W, strain snc1, active compounds read low",1.06
same,normalized growth,"locus YBL061C, strain skt5, active compounds read low",1.05
same,normalized growth,"locus YBR009C, strain hhf1, active compounds read low",1.04
same,normalized growth,"locus YBR023C, strain chs3, active compounds read low",1.07
same,normalized growth,"locus YBR171W, strain sec66, active compounds read low",1.08
same,normalized growth,"locus YBR231C, strain swc5, active compounds read low",0.995
same,normalized growth,"locus YBR279W, strain paf1, active compounds read low",1.07
same,normalized growth,"locus YCL011C, strain gbp2, active compounds read low",1.04
same,normalized growth,"locus YCL016C, strain dcc1, active compounds read low",1.02
same,normalized growth,"locus YCL069W, strain vba3, active compounds read low",1.08
same,normalized growth,"locus YCR088W, strain abp1, active compounds read low",1.07
same,normalized growth,"locus YDL005C, strain med2, active compounds read low",1.1 [resistant] (active)
same,normalized growth,"locus YDL040C, strain nat1, active compounds read low",1.05
same,normalized growth,"locus YDR001C, strain nth1, active compounds read low",1.06
same,normalized growth,"locus YDR069C, strain doa4, active compounds read low",1.06
same,normalized growth,"locus YDR137W, strain rgp1, active compounds read low",1
same,normalized growth,"locus YDR159W, strain sac3, active compounds read low",1.03
same,normalized growth,"locus YDR195W, strain ref2",1.25 [resistant] (active)
same,normalized growth,"locus YDR297W, strain sur2, active compounds read low",1.07
same,normalized growth,"locus YDR334W, strain swr1, active compounds read low",1.05
same,normalized growth,"locus YDR335W, strain msn5, active compounds read low",1.07
same,normalized growth,"locus YDR392W, strain spt3, active compounds read low",0.624 (active)
same,normalized growth,"locus YEL003W, strain gim4, active compounds read low",0.974
same,normalized growth,"locus YEL037C, strain rad23, active compounds read low",1.06
same,normalized growth,"locus YEL061C, strain CIN8 (second series), active compounds read low",1.04
same,normalized growth,"locus YER015W, strain faa2, active compounds read low",1.05
same,normalized growth,"locus YER016W, strain bim1, active compounds read low",1.05
same,normalized growth,"locus YER111C, strain swi4, active compounds read low",1.08
same,normalized growth,"locus YER155C, strain BEM2 (second series), active compounds read low",0.941
same,normalized growth,"locus YFR010W, strain ubp6, active compounds read low",1.06
same,normalized growth,"locus YGL167C, strain pmr1, active compounds read low",1.09 [resistant] (active)
same,normalized growth,"locus YGL173C, strain kem1, active compounds read low",1.05
same,normalized growth,"locus YGL227W, strain vid30, active compounds read low",1.08
same,normalized growth,"locus YGL240W, strain doc1, active compounds read low",1
same,normalized growth,"locus YGL253W, strain hxk2, active compounds read low",1.11 [resistant] (active)
same,normalized growth,"locus YHR013C, strain ard1, active compounds read low",1.18 [resistant] (active)
same,normalized growth,"locus YHR027C, strain rpn1, active compounds read low",1.08 [resistant] (active)
same,normalized growth,"locus YHR030C, strain SLT2, active compounds read low",0.994
same,normalized growth,"locus YHR079C, strain IRE1, active compounds read low",1.02
same,normalized growth,"locus YHR142W, strain chs7, active compounds read low",1.07
same,normalized growth,"locus YJL092W, strain hpr5, active compounds read low",1.05
same,normalized growth,"locus YJL095W, strain BCK1 (second series), active compounds read low",1.07
same,normalized growth,"locus YJL095W, strain BCK1, active compounds read low",1.05
same,normalized growth,"locus YJL115W, strain asf1, active compounds read low",1.07
same,normalized growth,"locus YJL129C, strain trk1, active compounds read low",1.08
same,normalized growth,"locus YJL154C, strain vps35, active compounds read low",1.06
same,normalized growth,"locus YJL164C, strain tpk1, active compounds read low",1.04
same,normalized growth,"locus YJL166W, strain qcr8, active compounds read low",1.02
same,normalized growth,"locus YJR066W, strain TOR1, active compounds read low",0.576 (active)
same,normalized growth,"locus YKL160W, strain elf1, active compounds read low",1.03
same,normalized growth,"locus YKR026C, strain gcn3, active compounds read low",1.07
same,normalized growth,"locus YKR091W, strain srl3, active compounds read low",1.07 [resistant] (active)
same,normalized growth,"locus YLL001W, strain dnm1, active compounds read low",1.05
same,normalized growth,"locus YLL026W, active compounds read low",1.05
same,normalized growth,"locus YLL041C, strain sdh2, active compounds read low",1.08 [resistant] (active)
same,normalized growth,"locus YLR027C, strain aat2, active compounds read low",1.05
same,normalized growth,"locus YLR113W, strain HOG1, active compounds read low",1.07
same,normalized growth,"locus YLR221C, strain rsa3, active compounds read low",1.04
same,normalized growth,"locus YLR258W, strain gsy2, active compounds read low",1.04
same,normalized growth,"locus YLR262C, strain YPT6 (second series), active compounds read low",1.1
same,normalized growth,"locus YLR320W, strain mms22, active compounds read low",0.993
same,normalized growth,"locus YLR342W, strain FKS1, active compounds read low",1.06
same,normalized growth,"locus YLR357W, strain rsc2, active compounds read low",1.12
same,normalized growth,"locus YLR370C, strain arc18, active compounds read low",1.05
same,normalized growth,"locus YLR384C, strain iki3, active compounds read low",1.07
same,normalized growth,"locus YML120C, strain ndi1, active compounds read low",1.04
same,normalized growth,"locus YMR058W, strain fet3, active compounds read low",0.985
same,normalized growth,"locus YMR125W, strain sto1, active compounds read low",1.09
same,normalized growth,"locus YMR129W, active compounds read low",1.05
same,normalized growth,"locus YMR205C, strain PFK2, active compounds read low",1.03
same,normalized growth,"locus YMR231W, strain pep5, active compounds read low",1.04
same,normalized growth,"locus YNL071W, strain lat1, active compounds read low",0.992
same,normalized growth,"locus YNL183C, strain NPR1, active compounds read low",0.543 (active)
same,normalized growth,"locus YNL209W, strain ssb2, active compounds read low",1.08 [resistant] (active)
same,normalized growth,"locus YNL248C, strain rpa49, active compounds read low",1.11
same,normalized growth,"locus YNL322C, strain KRE1 (second series), active compounds read low",1.04
same,normalized growth,"locus YNR049C, strain mso1, active compounds read low",1.05
same,normalized growth,"locus YOR001W, strain rrp6, active compounds read low",1.06
same,normalized growth,"locus YOR070C, strain gyp1, active compounds read low",1.05
same,normalized growth,"locus YOR080W, strain dia2, active compounds read low",1.06
same,normalized growth,"locus YOR083W, strain WHI5, active compounds read low",1.05
same,normalized growth,"locus YOR106W, strain vam3, active compounds read low",0.994
same,normalized growth,"locus YOR231W, strain MKK1, active compounds read low",1.01
same,normalized growth,"locus YOR265W, strain rbl2, active compounds read low",1.04
same,normalized growth,"locus YOR270C, strain vph1, active compounds read low",0.983
same,normalized growth,"locus YOR290C, strain snf2, active compounds read low",1.03
same,normalized growth,"locus YPL051W, strain arl3, active compounds read low",0.979
same,normalized growth,"locus YPL078C, strain atp4, active compounds read low",1.05
same,normalized growth,"locus YPL106C, strain sse1, active compounds read low",1.05
same,normalized growth,"locus YPL240C, strain hsp82, active compounds read low",1.06
same,normalized growth,"locus YPL256C, strain CLN2, active compounds read low",1.02
